# Source: PubChem (National Center for Advancing Translational Sciences (NCATS))
# This is a sample that favours compounds with a hit; in the whole collection about 3.2% have one here.
# TRb-SRC2 inh: TRbeta-SRC2 interaction inhibition | Potency, µM (titrated, usually from 106 µM), inactives show at the highest dose activity change, negative = inhibition, actives largely listed as inhibitors | 0.065% of 280,000 active | TRbeta-SRC2 peptide binding, fluorescence polarization; receptor liganded with 1 µM T3;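 also: plate controls were bound peptide for no effect and peptide without receptor for full effect; nearly all actives have a fitted effect of over 50% in size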
# Target sequence (P10828 whole entry, looked up): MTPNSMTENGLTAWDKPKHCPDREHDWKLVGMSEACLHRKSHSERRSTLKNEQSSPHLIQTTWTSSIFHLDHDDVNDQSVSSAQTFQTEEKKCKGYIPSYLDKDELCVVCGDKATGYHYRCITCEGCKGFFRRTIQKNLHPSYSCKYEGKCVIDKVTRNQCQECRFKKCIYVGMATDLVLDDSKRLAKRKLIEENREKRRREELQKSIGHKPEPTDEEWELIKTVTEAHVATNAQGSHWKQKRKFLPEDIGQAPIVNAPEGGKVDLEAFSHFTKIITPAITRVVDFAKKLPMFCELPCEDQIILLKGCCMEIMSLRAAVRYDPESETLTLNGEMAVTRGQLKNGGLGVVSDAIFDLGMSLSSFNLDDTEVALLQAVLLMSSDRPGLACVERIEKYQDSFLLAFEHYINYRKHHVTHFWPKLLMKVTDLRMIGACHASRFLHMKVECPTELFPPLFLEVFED
#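 Human TRb ligand-binding domain (0.6 uM) is mixed with 20 nM Texas Red SRC2 peptide and 1 uM T3; after compound addition and 5 hr at ambient temperature, polarization is measured and normalized to unbound and bound controls.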
# TexasRed fluor: alters Texas Red total fluorescence, flagging assay interference; Potency, µM (titrated, usually from 106 µM), for the others: at the top dose fluorescence change, negative = quenching; AID 1479; TRb/SRC2 Texas Red total fluorescence interference; 0.29% of 280,000 active; active = well fitted curve in either direction with a large enough effect; inconclusive = small, poorly fitted or top-dose-only effect
#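 Flags fluorescent or light-absorbing compounds by total fluorescence, S + 2P, at 555 nm excitation and 632 nm emission. Mixture: 20 nM Texas Red SRC2 peptide, 0.6 uM human TRb LBD, 1 uM T3, 5% DMSO; compound exposure 5 h at ambient temperature.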
# Tau ThT inhib: inhibitors of human tau fibril formation, thioflavin T binding; recombinant tau K18 P301L, heparin-induced fibrillization, ThT fluorescence; Potency, µM (top dose mostly 57.4 µM), for inactives: at the highest dose activity, negative = inhibition, most hits filed as inhibitors; AID 1460; 2.1% of 270,000 active; also: nearly all actives have a fitted effect of over 55% in size
# Target sequence (P10636 561-689 P618L limits assumed): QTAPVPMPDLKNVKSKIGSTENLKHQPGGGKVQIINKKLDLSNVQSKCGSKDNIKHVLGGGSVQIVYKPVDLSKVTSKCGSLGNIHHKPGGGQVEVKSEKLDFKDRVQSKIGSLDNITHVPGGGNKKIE
#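 Recombinant human tau K18 fragment […] carrying P301L, 15 uM unlabeled plus 0.24 uM Alexa 594-labeled, was fibrillized with 20 uM heparin in 100 mM sodium acetate pH 7 for 6 hr at 37 C; 30 uM ThT fluorescence read after 1 hr.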
# Tau fluor cs: counter-screen for tau fibril formation inhibitors | tau K18 P301L (four-repeat tau fragment) Alexa594 fluorescence, heparin fibrillization | Potency, µM (top dose mostly 57.7 µM), without a hit: at the highest dose activity change, negative = decrease | 0.93% of 280,000 active; also: nearly all actives have a fitted effect of over 55% in size
#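 Human K18 P301L tau (15 uM unlabeled plus 0.24 uM Alexa 594-labeled, final) in 100 mM sodium acetate pH 7 was mixed with compound and 20 uM heparin and incubated 6 hr at 37 C.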
# Tau FP inhib: blocks human tau fibril formation measured by polarization. Potency, µM (top dose mostly 57.7 µM), inactives show at the top dose activity, negative = inhibition, usual class: inhibitors. K18 P301L tau heparin fibrillization, Alexa594 FP, 6 h. 0.39% of 280,000 active. P10636; also: nearly all actives have a fitted effect of over 55% in size
#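 Quantitative HTS format: compounds meet 15 uM recombinant K18 P301L tau and Alexa 594-tau tracer in 100 mM sodium acetate pH 7; 20 uM heparin triggers fibrillization at 37 C over 6 hr; FP gives the signal.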
# RGS12 GoLoco inh: blocks human Gai1 binding to RGS12 GoLoco peptide, red readout. P63096. Gai1:RGS12 GoLoco peptide FP, rhodamine, 10 min. Potency, µM (top dose mostly 61.6 µM), for inactives: top-dose activity, negative = inhibition, actives largely listed as inhibitors. 0.44% of 230,000 active; active = well fitted inhibition curve with a large enough effect, not every such curve was filed as active; inactive = no such curve, though single readings can be large or run the other way; also: nearly all actives have a fitted effect of over 30% in size
# * marks the source's active call; other numbers are inactive results; ? = inconclusive; . = not tested or not shown; [ ] = another dose, or the depositor's remark. Unless noted, calls follow the shape of the dose curve; as a rule, active = well fitted curve in the direction sought with a large enough effect; inconclusive = small, poorly fitted or top-dose-only effect, or another doubt; inactive = no such curve, though single readings can be large; an effect the other way counts as inactive or inconclusive. Unless noted, % is scaled to controls: 0 for no effect and ±100 for the full control effect; potency is read from the fitted curve at half-maximal effect.
SMILES,TRb-SRC2 inh,TexasRed fluor,Tau ThT inhib,Tau fluor cs,Tau FP inhib,RGS12 GoLoco inh
Cc1[nH]c2ccc(C(=O)Nc3ccc(F)cc3)cc2c1C,2.9%,-0.9%,12.6µM*,14.1µM*[quencher],?,.
CO/N=C\[C@@H](NS(=O)(=O)c1ccc(C)cc1)[C@H](C)/C=C\CC(=O)OC,-11.2%[11.2 µM],?,4.5%[11.5 µM],-2.0%[11.6 µM],?,.
CCn1c(C(=O)N2CCC(C(=O)NCCCSC3CCCCC3)CC2)cc2sccc21,12.5%,-0.6%,?,-21.8%,-2.1%,42.5%
Cc1cc(C(=O)COC(=O)c2cc(O)c3ccccc3c2O)c(C)n1CC1CCCO1 (stereo unspecified),-1.3%,-5.1%,14.1µM*,?,?,-7.9%
COc1ccc(OC)c(N2C(=O)C(Cl)=C(N3CCCCC3)C2=O)c1,2.5%,-5.2%,12.6µM*,?,15.8µM*,4.3%
CN(C)c1ccc(C(=S)N2CCCCCC2)cc1,-7.4%,0.7%,25.1µM*,?,?,4.1%
C=C1CCN(C(C)C(=O)OCc2ccc(C)cc2)S(=O)(=O)c2ccccc21 (stereo unspecified),1.4%,-0.3%,.,.,.,.
COc1ccc(NC(=O)N2CCN(c3ccc([N+](=O)[O-])cc3)CC2)cc1,-6.9%,0.1%,-0.7%,-7.7%,5.0%[2.34 µM],-29.7%
C[Si](C)(Cl)[Si](C)(C)Cl,0.4%[201 µM],-0.7%[201 µM],.,.,.,.
c1ccc(-c2nc(-c3cccc4ccccc34)c(Nc3ccc4ccccc4c3)o2)cc1,-4.8%,-1.4%,?,-21.8%,0.1%,2.1%
COc1cc(OC)c(NC(=O)N2CC=C(c3c[nH]c4ccccc34)CC2)cc1Cl,2.8%,-2.1%,?,7.94µM*[quencher],?,.
COc1cc2c(C=O)c3c4c(cc(OC)c(OC)c4c2cc1OC)CCN3C,-24.9%,-0.8%,14.1µM*,?,-8.4%,60.4%
Cc1ccc(C2CC(=O)Oc3cc(C)c(Cl)cc32)cc1 (stereo unspecified),-9.0%,?,-16.5%[81.4 µM],-13.3%[81.3 µM],-1.4%[81.3 µM],11.9%[88.7 µM]
CC[C@@H](c1ccccc1)n1c(=O)n2n(c1=O)[C@H]1[C@H](O)[C@H]3O[C@@H]3/C(=N/OCC(C)C)[C@@H]1CC2,-0.3%[11.2 µM],-2.5%[11.2 µM],-10.4%[11.5 µM],-10.2%[11.6 µM],-5.8%[11.6 µM],.
C[C@H]1Cc2c(-c3ccccc3)nc3c(c2CO1)CN(C(=O)c1cc(I)ccc1F)CC3,-1.5%[11.2 µM],-2.6%[11.2 µM],-11.0%[11.5 µM],-16.5%[11.6 µM],-4.8%[11.6 µM],2.1%[14.2 µM]
COC(=O)/C=C/C(C)=C/C=C/C(C)=C/C=C/C=C(C)/C=C/C=C(C)/C=C/C(=O)O,-3.7%,-2.1%,12.6µM*,-23.1%,?,-3.6%
CCOC(=O)c1ccc(/C=C2/C=C(c3ccccc3)N(c3ccc(Cl)c(C(=O)O)c3)C2=O)cc1,5.6%,-2.1%,15.8µM*,8.0%,-10.3%,123.3%
Cc1cc(/C=N/NC(=O)c2ccccn2)c(C)n1-c1cccc([N+](=O)[O-])c1,-5.2%,-7.4%,-16.9%,-6.2%,-0.2%,10.1%
N=C1c2ccccc2CN1c1ccc(N2CCOCC2)c(S(=O)(=O)Nc2ccc(Cl)cc2)c1,-4.0%,2.3%,31.6µM*,-26.2%,?,1.8%
CCN1C(=O)C(CC(=O)Nc2ccc(F)cc2)N(CCCN2CCN(c3ccc(F)cc3)CC2)C1=S (stereo unspecified),-5.7%,-0.9%,?,12.6µM*[quencher],?,-8.3%
CC(C)Cc1ccc(C(C)C(=O)OCC(=O)c2c[nH]c3ccccc23)cc1 (stereo unspecified),0.2%,1.9%,-14.3%,?,22.4µM*,9.7%
S=C(S)NCCN1CCNCC1,.,.,.,.,.,4.8%[14.2 µM]
O=C(c1ccc(Cl)c([N+](=O)[O-])c1)N(Cc1ccccc1)C1CCS(=O)(=O)C1 (stereo unspecified),2.4%,1.0%,-1.4%,-3.8%,3.5%,-1.4%
CCOc1ccc(CNC(=O)CCS(=O)(=O)c2cc3c4c(c2)CCN4C(=O)CC3)cc1OC,0.1%,0.0%,?,-23.7%,-0.4%,.
CC1CN(C(=O)CCC(=O)NCc2cccc(Cl)c2)c2ccccc2S1 (stereo unspecified),-13.0%,28.2µM*[quencher],-16.7%,?,-5.7%,.
SMILES,TRb-SRC2 inh,TexasRed fluor,Tau ThT inhib,Tau fluor cs,Tau FP inhib,RGS12 GoLoco inh
Cc1ncc(N=Nc2ccccc2Cl)c(-c2ccccc2)n1,-4.8%,-5.2%,?,?,14.0%,1.7%
COC(=O)c1c(-c2ccccc2)c(-c2ccccc2)nn(C)c1=O,-0.9%,0.3%,-8.2%,-5.9%,0.1%,.
CCn1ncc(C(=O)Nc2ccc(S(=O)(=O)N3CCCC3)cc2)c1C,-23.1%,-3.7%,-2.8%,-10.0%,-11.2%,-10.0%
COc1ccc(C2=Nn3c(nnc3-c3ccc(OC)c(OC)c3)SC2)cc1,-4.9%,-1.7%,.,.,.,.
Cc1ccc(C(=O)OCC(=O)c2c[nH]c3ccccc23)cc1,-2.9%,0.2%,1.1%,-6.0%,3.8%,10.5%
CC(C)(C=O)C1=CC(=O)c2ccccc2C1=O,-9.3%,?,8.91µM*,?,?,-12.9%
CC(=O)c1ccc(NC(=S)NC(C)c2ccc(Cl)cc2Cl)cc1 (stereo unspecified),-4.3%,-1.2%,9.3%,14.1µM*[quencher],31.6µM*,12.0%
Cc1cnc(C(=O)Nc2ccc(N3CCN(C(=O)OC(C)(C)C)CC3)cc2)cn1,-5.9%,-0.1%,1.78µM*,-20.5%,-6.6%,4.9%
COc1ccc(-n2c(C)c(C(C)=O)c(C(C)=O)c2C)cc1OC,-18.5%,0.7%,-5.0%,-1.9%,3.6%,-9.4%
CNc1ccc(/C=C/C(=O)c2ccc3c(c2)OCCO3)cc1[N+](=O)[O-],-5.0%,-10.5%,2.51µM*,?,2.2%,6.5%
CC1=C(C(=O)O)N2C(=O)C(NC(=O)C(N)c3ccccc3)C2SC1 (stereo unspecified),1.8%,-0.7%,-10.4%,-6.7%,-9.3%,2.4%
CN(C)c1ccc(/C=N/NC(=O)c2cnc3ccccc3c2)cc1,-1.3%,3.0%,0.631µM*,-21.7%,-1.5%,7.6%
CS(=O)(=O)c1ccc2nc(NC(=O)c3ccc(NS(=O)(=O)c4ccc(F)c(F)c4)cc3)sc2c1,16.1%,-6.1%,.,?,?,3.6%
O=C(Nc1ccc2ccccc2c1)C(=O)C1C(=O)Nc2ccccc21 (stereo unspecified),-6.2%,-2.2%,3.98µM*,-24.8%,3.0%,8.8%
COC(=O)N1CC=CC1(C)C(=O)NCC1CC1 (stereo unspecified),5.7%,-1.5%,-17.9%,-13.2%,-2.5%,-2.0%
CC1(OC(=O)c2ccc(Cl)nc2)C(=O)C=C2C=C(c3ccsc3)OC=C2C1=O (stereo unspecified),5.0%,1.0%,?,-16.2%,-3.7%,36.8%
O=C(/C=C/c1ccc(O)c(O)c1)OC(Cc1ccc(O)c(O)c1)C(=O)O (stereo unspecified),-0.1%,-7.3%,-14.6%,?,-8.4%,-38.1%
